Hit rate of the full screen: of about 290,000 compounds, about 3,000 (1%) were called active. Shown is part of a subset that was picked to be rich in actives. Values without a mark were called inactive. No stated cut-off is given here; in the data, active means inhibition mostly above about 36% (no sharp cut-off); inactive means mostly below about 34%.
Test: NOD1 signaling inhibitors, primary screen, cell-based, luminescence, uHTS (AID 1578);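 further: HEK-293T reporter cells stimulated with the NOD1 agonist gamma-tri-DAP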
Conditions: NOD1-driven NF-kB luciferase reporter cells, at 4 µM, stronger effect = higher value

SMILES	inhibition
CCOC(=O)c1cccc(N2C(=O)C3C4C=CC(CC4)C3C2=O)c1 (centres undefined)	7.8%
COc1cc(Br)c(CC(=O)O)cc1OC	4%
Cc1ccc(S(=O)(=O)NC(Cc2ccccc2)C(=O)NN)cc1 (centres undefined)	-27.9%
CCC(C)[C@H](NC(=O)N1CCn2c1nc1ccccc12)C(=O)NCc1ccccc1 (some centres undefined)	-0.4%
CCOc1ccc(N=Nc2ccc(O)c3ncccc23)cc1	25.7%
Cn1c(=O)c2c(nc(SCC(=O)NCC3CCCO3)n2Cc2ccc(F)cc2)n(C)c1=O (centres undefined)	-8.2%
O=C(CN1C(=O)c2ccccc2C1=O)Nc1cc([N+](=O)[O-])ccc1O	-38.7%
CCN(CC)c1ccc(/C=N/Nc2nc3ccccc3[nH]2)c(O)c1	11.9%
Cc1cccc(C)c1NS(=O)(=O)c1ccc2c(c1)C(=O)c1ccccc1C2=O	-19.6%
COc1ccc(C(=O)/C=C/Sc2nc3ccccc3o2)cc1	38.4% (active)
CCOC(=O)CNC(=O)CSc1nnc(NC(=O)c2ccc3c(c2)OCO3)s1	-31.4%
Cc1ccccc1S(=O)(=O)Cc1ccc(C(=O)N2CCN(c3ccccc3F)CC2)o1	21.3%
COC(=O)c1ccc(CSc2cc(C)c3cccc(C)c3n2)o1	-10.2%
Cc1oc(-c2ccccc2Cl)nc1CSCC(=O)N1CCCC1	25.8%
CC(=O)Nc1cccc(C(=O)/C=C/c2ccc(F)cc2)c1	-34.5%
CC(=O)c1ccccc1N(C(=O)c1ccco1)C(C(=O)NC1CCCC1)c1ccc(C)cc1 (centres undefined)	-11.2%
CCOC(=O)c1c(C)c2c(=O)[nH]cnc2n1-c1ccccc1	32.5% (active)
O=C1c2ccccc2C(=O)C12OC2c1ccc(Cl)cc1 (centres undefined)	81.6% (active)
N#C/C(=C\c1cn(-c2ccccc2)nc1-c1cccnc1)c1nnc2n1CCCCC2	-13%
O=C(O)CCCCCN1C(=O)C2CCCCC2C1=O (centres undefined)	-26.7%
CCOCCCNC(=O)NC(=O)CN1CCN(S(=O)(=O)c2ccc3c(c2)OCCO3)CC1	-47%
O=[N+]([O-])c1ccc2ncnc(Nc3ccc4c(c3)OCCO4)c2c1	65.2% (active)
C#CC(=O)N(c1ccc(OC)c(OC)c1)C(C(=O)NC1CCCC1)c1cccs1 (centres undefined)	79.9% (active)
CCOC(=O)C1CCN(CC(O)COCc2ccccc2)CC1 (centres undefined)	34.7% (active)

SMILES	inhibition
O=C(c1cccs1)c1no[n+]([O-])c1C(=O)c1cccs1	98.1% (active)
Cc1ccccc1NC(=O)C(=Cc1ccc(C(=O)O)cc1)C(=O)Nc1ccccc1C	39.4% (active)
Cn1nccc1C(=O)N1CCN(c2cccc(C(F)(F)F)c2)CC1	-2.5%
CCC1C/C(=C\c2cccnc2)C(=O)/C(=C/c2cccnc2)C1 (centres undefined)	103% (active)
O=C(CCC(=O)NC1CCCCCC1)Nc1nnc(C(F)(F)F)s1	-18.1%
Cc1ccc(NC(=O)COC(=O)C(NS(=O)(=O)c2ccc(Cl)cc2)C(C)O)c(Br)c1 (centres undefined)	-22.2%
Cc1nc2cc(NC(=O)Nc3ccccc3Cl)ccc2n1C	53% (active)
S=C(Nc1ccc(Cl)cc1Cl)NC1CCCCC1	-5%
c1ccc(-c2cnc(-c3cccnc3)o2)cc1	-16.8%
CSc1ccc(/C=C2\CCn3c2nc2cc(C(=O)O)ccc2c3=O)cc1	-1.6%
O=C(O)CSCC(=O)N1N=C2/C(=C/c3ccccc3)CCCC2C1c1ccccc1 (centres undefined)	-13.2%
COc1ccc(OCC(=O)Nc2ccc3c(c2)nc(CCN2CCCCC2)n3C)cc1	-22.2%
CCCOc1ccc(OCCCCNC(C)CC)cc1 (centres undefined)	0.5%
Fc1ccc(N=c2ssnc2Cl)c(F)c1	-14.2%
CC(=O)Nc1ccc(NC(=O)c2nc(S(=O)(=O)Cc3ccccc3)ncc2Cl)cc1	11.7%
Cn1nc(C(=O)NC2CCCN(Cc3ccccc3F)C2)c2ccccc2c1=O (centres undefined)	-20.9%
Cc1ccc(Nc2c(-c3ccc(C)o3)nc3cnccn23)cc1	-9.7%
COc1ccc(NC(=O)c2ccc(C)cc2)cc1	-19.2%
Cc1ccccc1C(=O)Nc1ccccn1	-7.2%
O=[N+]([O-])c1cc(S(=O)(=O)N2CCCC2)ccc1N/N=C1/CCCc2ccccc21	13.3%
COc1cc(CNc2ccc(C(=O)O)cc2)cc(Br)c1OCC(=O)NC(C)(C)C	-27.4%
Cc1cc(N2CCN(c3nc(-c4ccccc4)cs3)CC2)c2ccccc2n1	-3.1%
COc1ccccc1OCc1ccc(C(=O)N2CCOCC2)o1	-11%
CC(C)OCCCNC(=O)c1cc(-c2cccnc2)nc2ccccc12	-6.7%

SMILES	inhibition
Clc1ccc(-c2nnc(C3CC3)o2)cc1	-15.4%
C#Cc1ccc([C@H]2C=C(C(=O)N3CCN(Cc4ccc5c(c4)OCO5)CC3)O[C@@H](OCc3ccc(CO)cc3)C2)cc1	1.8%
CN1CCC(OC(=O)c2ccco2)CC1	-32.4%
O=C(Cc1ccccc1)NN1C(=O)C2C3C=CC(C3)[C@@H]2C1=O (some centres undefined)	-12.9%
COC(=O)c1cccc(NC(=O)CCSc2ccc(Cl)cc2)c1C	-10.1%
Cc1nn2c3ccccc3n(CC(=O)c3cccs3)c2nc1=O	19.3%
CN1CCN(C(=S)c2cn(Cc3ccccc3F)c3ccccc23)CC1	-13.6%
OCCN1CCN(c2ncnc3ccc(Br)cc23)CC1	66.7% (active)
CN(C)S(=O)(=O)c1cccc(NC(=O)c2cc3ccccc3o2)c1	-40.6%
O=C(c1ccc(F)cc1)C(CN1CCOCC1)c1ccccc1 (centres undefined)	67.3% (active)
CSc1ccc(Cl)c(C(=O)OCC(=O)N(C)CCC#N)c1	-28.1%
CC(C)(C(=O)N[C@H](CO)c1ccccc1)C(=O)N[C@H](CO)c1ccccc1	95% (active)
COc1cccc(N(C(=O)c2ccco2)C(C(=O)NC2CCCC2)c2ccc(N(C)C)cc2)c1 (centres undefined)	-6.7%
CCOc1cc(C(c2c(C)[nH][nH]c2=O)c2c(C)[nH][nH]c2=O)cc(Cl)c1O	7.7%
CN(C)c1cccc(C(=O)NNC(=S)NC2CCCC2)c1	-23.1%
O=c1[nH]ncc2c3ccccc3n(Cc3ccc(F)cc3)c12	-2.2%
CN1CCN(c2ccc(-c3ccnn3C(=O)Nc3cccc(C(F)(F)F)c3)cc2)CC1	19.1%
CN(CCCNC(=O)Cn1c(=O)c2cccn2c2ccccc21)Cc1ccccc1	-17.1%
CS(=O)(=O)c1ccc2nc(NC(=O)c3cccc(Cl)c3)sc2c1	-1.3%
O=C(Cc1cccc2ccccc12)N/N=C1\CCCc2ccccc21	13%
C=CCOc1c(Br)cc(/C=C2\SC(=Nc3ccccc3)NC2=O)cc1OC	-29.6%
C/C(=N\Nc1ccc(Cl)cc1)c1ccccn1	-119%
COc1ccc(C(=O)CC(=O)Nc2ccc([N+](=O)[O-])cc2)cc1	-14.5%
Cc1ccc(SCC(=O)NC2CCCCCC2)cc1	-50.8%

SMILES	inhibition
CCC(=O)Nc1nc2ccccc2n1CCN(CC)CC	-9.6%
CCC(=O)Nc1sc2c(c1C(N)=O)CCC2	0.4%
COc1ccc(/C=N/Nc2nncc3ccccc23)cc1	0.2%
COCCCN=C1NN=C(c2cc(C)n(Cc3ccco3)c2C)CS1	-8.2%
COc1cc(/C=C(/Sc2nnc(-c3ccc(F)cc3)o2)C(=O)O)ccc1OC(F)F	-21.8%
CCN(C(=O)COC(=O)c1cccnc1Nc1ccccc1F)C1CCS(=O)(=O)C1 (centres undefined)	-22.9%
C=CCNC(=S)N/N=C/c1ccc(-c2cccc([N+](=O)[O-])c2)o1	-8.7%
COc1ccc(/C=C2\CC/C(=C\c3ccc(OC)cc3OC)C2=O)c(OC)c1	-1.2%
COc1cc(/C=N/Nc2nc(-c3ccc(S(=O)(=O)N(C)C)cc3)cs2)ccc1O	31.8% (active)
Cc1nn2c(SCC(=O)c3cccs3)cc(C(C)(C)C)nc2c1-c1ccccc1	5.2%
Cc1ccc(/C=C2\SC(=S)N(c3cccnc3)C2=O)cc1	-15%
COc1ccc(CNC(=O)CSc2nnc(NC(=O)c3ccccc3F)s2)cc1	-52.7%
COc1ccc(CC(=O)Nc2ccccc2NC(=O)Cc2ccc(OC)cc2)cc1	-7.4%
CCOc1ccc(C(=O)CCN2CCCCC2)cc1	44%
CCOC(=O)C1(Cc2cccc(OC)c2)CCCN(C(=O)CCc2cccnc2)C1 (centres undefined)	-50.3%
COc1ccc2c(c1)c(CC(=O)Nc1nnc(C3CC3)s1)c(C)n2C(=O)c1ccc(Cl)cc1	64.9% (active)
COc1ccc(C(=O)NC(=S)NNC(=O)[C@H]2C[C@@H]2c2ccccc2)cc1OC	-2.6%
Cc1cc(C(=O)CSc2n[nH]c(-c3ccccc3F)n2)c(C)n1Cc1cccs1	29.2%
CC(C)C[C@@H](N)c1nnc(SCC(=O)c2ccc(Cl)cc2)o1	-21.8%
CCOC(=O)C1=C(CCl)NC(=O)NC1c1ccc2c(c1)OCO2 (centres undefined)	72.5% (active)
O=C(Nc1ccccc1)Nc1ccc2ocnc2c1	-32.4%
COc1ccccc1NC(=S)NCCc1c[nH]c2ccccc12	86% (active)
